Reference: the supplement of paper PMC3724861
This is one part of a sample in which hits are shown more often than they occur. No count for the full screen is at hand.

The sequences below were run on T1, Caupolican (Caup) homeodomain DNA-binding domain (assay: PBM E-score (8-mer, recovered from the published 9-mer minima) (E-score (dimensionless, -0.5 to 0.5)); Drosophila protein; higher = stronger relative binding preference, active = 0.31 or more).
T1 sequence: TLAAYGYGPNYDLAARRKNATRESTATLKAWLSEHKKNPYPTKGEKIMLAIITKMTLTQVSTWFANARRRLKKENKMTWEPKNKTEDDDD
In short: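 Caup's homeodomain DNA-binding domain (residues 214-303) was made by in vitro transcription and translation and applied at 100 nM to custom-designed protein binding microarrays. Each value is an enrichment score that gives relative binding preference for a short DNA word, with higher meaning stronger. The 8-mer values were recovered from published 9-mer scores, each of which was the minimum of its two constituent 8-mer scores. A cutoff of 0.31 marks candidate sites.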

PBM E-score, inactive:
ACGGATCG 0.00507
CATCTGGG -0.0619
CACTCCCC -0.125
AACATGCC 0.302
CGTTATTA 0.116
CCAACAAC 0.178
ATTACGTA 0.173
AGTACACC 0.265
CCTCTGGA -0.169
GCGTTTAC -0.0438
AGTCCATG 0.0703
ACGTGTCG 0.301
AAGACATT 0.0764
AAAGTTGT 0.17
ATAGTACG 0.0984
CGGCCCTC -0.331
CACAAGTA 0.205
GCGACCGC -0.261
AGATTTGA 0.0967
CCGATAAC 0.0305
AGGGTATC -0.045
ATGTCGTC 0.28
CACATATG 0.15
CCATGAAC 0.0647
AATGTAAT 0.303
GGATCTCA -0.137
CTATTAAC 0.178
AGGAGGAG -0.188
GACAAACC 0.0748
TTAAACAA 0.23
GACTTCGA -0.0675
AGGCAAGC -0.0636
CACTTGTC 0.271
CCCATGTC 0.309
AAATTGGG -0.0398
CACAACAA 0.29
TAAGTAGA 0.11
GCGTACGC -0.112
AAGACATA 0.229
CTCACATA 0.149
CGACATCC 0.134
ACCATGGT 0.127
GTGCTCCA -0.0875
AGTGTATC 0.186
ACTACACC 0.281
CATAGCCG -0.0066
ATAGGGTG -0.0464
GAGGTTGC -0.184
GATACATC 0.297
CACGTAAG 0.0839
CGTACAAA 0.18
CCGGACGG -0.297
ACGACAAT 0.186
CTGGTACC 0.0519
ACTCCTTG 0.0436
AAGTGTAG 0.17
CCCATCCG -0.202
ACCGACTA 0.0195
ATTTGTAG 0.239
CTCACAAG 0.0655
ACATAACC 0.22
ATTACAGA 0.208
ACCCCTCG -0.218
GATTAACA 0.292
AAAAGCCT -0.0858
GCACATGA 0.182
GTAGAGGA 0.00507
CGTACACA 0.255
AAGTTACC 0.148
CGTGTATC 0.258
CTAGGACA 0.241
CTATGTTC 0.31
AAGGCGAC 0.00668
AGTCGAAA 0.0145
CACACGTG 0.148
ATACACAC 0.256
GGCTATAC -0.0714
ACTATCAG 0.083
CCGATCGA -0.133
ATGTCACC 0.279
ATACATTG 0.261
CCCTAGCG -0.171
CTCGTACA 0.238
GATGTCGC 0.201
ATCTACAC 0.227
AATGTCAA 0.235
GAAATGTA 0.131
ATTGTCTA 0.194
AACATTGG 0.159
AGACAACC 0.201
CTGACTGC -0.0466
CACTAATA 0.118
AACAAATA 0.287
ATTACTCA 0.112
AATGTCAG 0.197
AGTACAGC 0.167
CAAGTAGG -0.00819
GGCATGAA 0.0161
AACAACGT 0.252
AAATTACG 0.0367
CAGTTCTA 0.0212
ACTATTTG 0.153
ATACCAGC -0.0192
ATCGTTCG 0.0642
GGGAGTAA 0.0271
ATAACAAA 0.205
AGGTAAAT 0.153
TAATACAA 0.278
GCATAACA 0.255
AAGTCAAA 0.0275
AACGACTG 0.0234
ATAAAGGC -0.111
CACATGGA 0.156
AAATCCAG 0.0354
CTTTACAA 0.137
ACTACACT 0.242
AATCGTGA 0.102
GGAATGAA 0.00414
ACGTTACG 0.0614
CCATGTCC 0.292
GATTGTAA 0.205
CCGCTACC -0.0854
AGCGACAA 0.228
ATATGTGC 0.118
GATGCCTA 0.0242
CGTAAAAC -0.0282
GTTGTAAA 0.279
ACCATGAT 0.158
AATGTAGA 0.139
GATGCCCA -0.0463
AATATTGG 0.0704
AAGCATAA 0.0796
CTGTAGTC 0.0608
CAGGGATC -0.124
ACAGAAGA 0.101
ATACATTA 0.219
GTATTACA 0.288
GCACATAA 0.0651
AACATCAC 0.267
GTTTGTAA 0.198
AATATTTC 0.0671
AGTCGTCC -0.0214
ACCATGCC -0.0174
ACAATTCG 0.163
AGTACCAG 0.0977
CTCCAACC -0.171
CACACATG 0.192
GCCTATCA -0.108
AAGATGGT 0.109
TCCAGTCA -0.102
ACAAGACG 0.257
ACGCAATG 0.0404
GCGATCGA 0.0192
CTGTGCGA -0.0551
CGAACCCC -0.249
CACACGAC 0.0592
CCTGTAAC 0.176
GCTAGATA 0.0474
CACCAGGC -0.132
CATTCCCA -0.01
AACCGGGA -0.0571
GCACACAA 0.0665
CACTTACA 0.243
CTCTAAAG -0.0918
GGCTTGGA -0.0906
AGGTACAC 0.297
GTAGGCAC -0.096
ATTGTTAC 0.307
CGTACAGC 0.00506
AAGCGCGA -0.033
CTAGCAAC 0.101
CGCAGCCG -0.267
TGCGCTAA 0.0295
TCATACAA 0.163
ATAGTTCC -0.029
CTATACAG 0.0968
AGACATAT 0.264
CGTGTCAG 0.276
GTGTATGA 0.249
GTGGTACA 0.277
AAATTACT 0.124
CCTATGAA -0.0468
AGGTGGCC -0.286
CCTCTGTC -0.0145
TCTGTACA 0.281
CACTGCCC -0.0974
AACAAGGA 0.302

PBM E-score, active:
AACAACAA 0.394
AGAACATA 0.318
ATATGTAA 0.34
GCATGTAC 0.413
AAACGTGT 0.31
CTGTACAA 0.335
GTGTAATA 0.315
ATTAACAA 0.342
AGTAACAT 0.316
ATGAACAT 0.326
AACATATT ≥ 0.347
GATGTCAA 0.332
AAACATAA 0.321
ATGTGTAA 0.332
ACATGCGT 0.346
ACGTGTAC 0.367
ATGTAATC 0.348
GTGTTACA 0.381
TGGTACAA 0.358
AAACTACA 0.331
AATACACA 0.311
CATGTTCA 0.396
ATGTATGA 0.352
ACACATGT 0.372
AGTACACA 0.342
ATCTTGTA 0.375
AACAAACA 0.338
TACATGGA 0.413
AGACATGA 0.341
CGTGTTTA 0.319
ACATGTGC 0.351
AAACACGA ≥ 0.351
TTGTCAAA 0.316
TGTATCAA 0.315
GTTTACAA 0.343
ATGTATAC 0.356
AAACACGT 0.312
GACAAGGA 0.314
TACGAACA 0.31
ACCGTGTA 0.359
CTACATGA 0.36
AATTTACA 0.328
CAACAAGG 0.338
AACTTACA ≥ 0.344
GTGTACAA 0.396
ATATGTAC 0.387
TGTGTAAA 0.318
ACACAATA 0.31
ACTTGTAT 0.391
